Some test systems named below: HIPK2; HIPK3; HIPK4; HPK1; HUNK; ICK; IGF1R.
What all share (settings): concentration: 1 μM, replicates: in singlicate; n = 1
The test system of a further assay is T1, IKK-alpha.
T1 construct: gene CHUK

The subject of the next assay is T2, IKK-beta.
T2 construct: gene IKBKB

A further assay relates to T3, IKK-epsilon.
T3 construct: gene IKBKE
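Also: KINOMEscan kinase panel screen.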

Turning to `C[C@@H]1CCN(C(=O)CO)C[C@@H]1N(C)c1ncnc2[nH]ccc12`, the “%Inh” value in the assay on HIPK2, with HIPK3, in the assay with HIPK4, in the assay on HPK1, in the assay with HUNK and with ICK was 0% each time. Moreover, the “%Inh” value in the assay with IGF1R, in the assay with IKK-alpha, with IKK-beta and in the assay on IKK-epsilon was 0% in each case.

Consider `Oc1ccc2ncnc(Nc3ccc(OCc4ccccc4)cc3)c2c1` [GI262866], for which the “%Inh” value with HIPK2 worked out at 58%; with HIPK3 it was 6%; with HIPK4, 0%; in the assay with HPK1, 41%; with HUNK, 8%; in the assay on ICK, 7%. Also, the “%Inh” value in the assay on IGF1R is reported as 0%; in the assay on IKK-alpha it was 7%; in the assay with IKK-beta, 16%; in the assay with IKK-epsilon, 0%.

`Cl.Cn1ccc(-c2cccc(Nc3ccnc4cc(-c5nccs5)ccc34)c2)n1` [GW525701]: the “%Inh” value is recorded as 0% with HIPK2; 0% in the assay on HIPK3; 0% with HIPK4; 34% in the assay with HPK1; 22% in the assay on HUNK; 11% in the assay on ICK. For the same compound, the “%Inh” value worked out at 21% in the assay on IGF1R, 30% in the assay on IKK-alpha, 11% in the assay on IKK-beta and 31% in the assay on IKK-epsilon.

Consider `Fc1cccc(COc2ccc(Nc3ncnc4nn5ccccc5c34)cc2Cl)c1` [GW689066], for which the “%Inh” value in the assay on HIPK2 came to 0%; in the assay on HIPK3, 0%; in the assay with HIPK4, 0%; in the assay with HPK1 it was 22%; in the assay on HUNK, 28%; in the assay with ICK, 0%. In addition, the “%Inh” value is 0% in the assay with IGF1R, 11% with IKK-alpha, 0% with IKK-beta and 0% with IKK-epsilon.

Regarding `CCCc1ccc(S(=O)(=O)NC2CCN(c3ccnc(Nc4ccc(OC)cc4)n3)C2)cc1` (centres unmarked) [GSK1379737], the “%Inh” value in the assay with HIPK2 was 0%; with HIPK3, 8%; with HIPK4 it was 0%; in the assay on HPK1 it was 31%; in the assay with HUNK it was 10%; with ICK, 0%. Also, the “%Inh” value with IGF1R is 8%; in the assay with IKK-alpha it was 36%; in the assay on IKK-beta it was 0%; in the assay on IKK-epsilon it was 0%.

In the case of `Cl.c1ccc(Cn2ncc3cc(Nc4ncnc5ccccc45)ccc32)cc1` [GW273749], the “%Inh” value is given as 0% in the assay with HIPK2; 0% in the assay with HIPK3; 0% in the assay on HIPK4; 20% in the assay with HPK1; 0% in the assay with HUNK; 0% in the assay with ICK. The “%Inh” value came out at 0% in the assay with IGF1R, 0% in the assay with IKK-alpha, 31% with IKK-beta and 24% with IKK-epsilon.

As for `Clc1cc(Nc2ncnc3cc[nH]c23)ccc1OCc1ccccn1`, the “%Inh” value in the assay with HIPK2 is listed as 19%; in the assay with HIPK3 it was 27%; in the assay on HIPK4 it was 0%; with HPK1, 0%; with HUNK it was 13%; in the assay with ICK, 18%. Further, the “%Inh” value is reported as 0% with IGF1R, 9% in the assay with IKK-alpha, 20% with IKK-beta and 27% with IKK-epsilon.

For the compound `OCCOCCn1ccc2ncnc(Nc3ccc(Oc4cccc(Cl)c4)c(Cl)c3)c21`, the “%Inh” value in the assay with HIPK2 was 0%; in the assay with HIPK3 it was 0%; in the assay on HIPK4 it was 0%; with HPK1, 0%; in the assay on HUNK it was 7%; with ICK it was 0%. For the same compound, the “%Inh” value with IGF1R, in the assay on IKK-alpha, with IKK-beta and in the assay on IKK-epsilon was 0% throughout.

Turning to `O=c1cc(N2CCOCC2)nc2n(Cc3cccc(Cl)c3)ccn12` [GSK2296823], the “%Inh” value is recorded as 0% in the assay with HIPK2; 18% in the assay on HIPK3; 0% in the assay with HIPK4; 37% in the assay with HPK1; 0% with HUNK; 19% in the assay with ICK. Further, the “%Inh” value in the assay on IGF1R turned out to be 1%; in the assay on IKK-alpha, 3%; with IKK-beta, 17%; with IKK-epsilon, 35%.

With `Cn1ccc2ncnc(Nc3ccc(Oc4cccc(Cl)c4)c(Cl)c3)c21`, the “%Inh” value in the assay with HIPK2 is on record as 37%; in the assay on HIPK3, 22%; in the assay on HIPK4, 3%; with HPK1, 2%; in the assay on HUNK, 0%; in the assay with ICK it was 12%. The “%Inh” value with IGF1R was determined as 0%; in the assay with IKK-alpha, 3%; in the assay with IKK-beta, 7%; in the assay on IKK-epsilon, 11%.

For `COC(=O)c1cccc(NC(=O)NCCNc2ccnc(Nc3ccc(F)cc3)n2)c1` [GSK1379883], the “%Inh” value with HIPK2 turned out to be 0%; with HIPK3 it was 0%; with HIPK4, 0%; in the assay with HPK1, 45%; in the assay on HUNK it was 90%; in the assay on ICK, 0%. Moreover, the “%Inh” value in the assay with IGF1R was found to be 6%; in the assay on IKK-alpha, 0%; in the assay on IKK-beta, 0%; in the assay on IKK-epsilon it was 1%.

For the compound `CCC(CC)(CC)n1cnc2c(N)ncnc21` [SKF-97620], the “%Inh” value with HIPK2 is 10%; with HIPK3, 19%; with HIPK4, 8%; with HPK1, 0%; in the assay with HUNK it was 34%; in the assay with ICK, 32%. Besides, the “%Inh” value in the assay on IGF1R amounted to 0%; with IKK-alpha it was 30%; in the assay with IKK-beta it was 8%; with IKK-epsilon, 0%.

Regarding `CS(=O)(=O)CCNCc1ccc(-c2ccc3ncnc(Nc4ccc(OCc5ccccc5)c(Cl)c4)c3c2)o1.Cl` [GW574783], the “%Inh” value with HIPK2 is reported as 13%; with HIPK3, 18%; with HIPK4, 18%; with HPK1, 22%; in the assay with HUNK it was 14%; in the assay on ICK, 0%. For the same compound, the “%Inh” value is reported as 13% in the assay on IGF1R, 0% with IKK-alpha, 0% with IKK-beta and 7% with IKK-epsilon.

With `CS(=O)(=O)CCNCc1nc(-c2ccc3ncnc(Nc4ccc(OCc5cccc(F)c5)c(Cl)c4)c3c2)cs1.Cl` [GW583340], the “%Inh” value worked out at 0% in the assay on HIPK2; 0% with HIPK3; 0% in the assay on HIPK4; 33% in the assay on HPK1; 0% with HUNK; 0% in the assay with ICK. Also, the “%Inh” value in the assay with IGF1R is 0%; in the assay on IKK-alpha it was 3%; with IKK-beta, 6%; in the assay on IKK-epsilon, 7%.

For the compound `Nc1nc(-c2ccc3c(N)n[nH]c3c2)cc(N2CCC[C@@H](C(=O)Nc3ccccc3)C2)n1.O=C(O)C(F)(F)F.O=C(O)C(F)(F)F` [GSK2288359], the “%Inh” value in the assay on HIPK2 was 0%; in the assay on HIPK3, 6%; in the assay on HIPK4 it was 1%; in the assay on HPK1 it was 32%; with HUNK, 0%; in the assay with ICK it was 12%. For the same compound, the “%Inh” value was 100% with IGF1R, 0% in the assay with IKK-alpha, 0% in the assay on IKK-beta and 29% in the assay on IKK-epsilon.

On to `Nc1nc(-c2ccccn2)c(-c2ccnc3ccccc23)s1` [GW548057], for which the “%Inh” value is 5% in the assay on HIPK2; 15% in the assay with HIPK3; 0% in the assay with HIPK4; 20% in the assay with HPK1; 8% in the assay with HUNK; 7% in the assay on ICK. In addition, the “%Inh” value came out at 9% in the assay with IGF1R, 8% with IKK-alpha, 0% in the assay with IKK-beta and 22% in the assay on IKK-epsilon.

On to `CN1c2ccc(-c3ccc(C(=O)NCCO)cc3)cc2-c2[nH]ncc2S1(=O)=O`, for which the “%Inh” value in the assay with HIPK2 is 52%; with HIPK3 it was 39%; in the assay with HIPK4 it was 16%; with HPK1, 22%; with HUNK it was 0%; with ICK, 0%. The “%Inh” value with IGF1R was 7%; in the assay with IKK-alpha, 0%; with IKK-beta, 0%; with IKK-epsilon, 31%.

Source of the values: publication PMC5540273 (PLoS ONE, 2017).
